Measured values taken from PubChem BioAssay AID624134 (Broad Institute, 2012).
Hit rate of the full screen: of about 1,600 compounds, about 1,100 (69%) were called active. So high a share suggests a set chosen from earlier hits. These entries were drawn from the full list. Entries with a potency or affinity are not part of this list. Inconclusive results are not listed.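 How the source made its calls: active means signal drop with fitted half-maximal concentration no higher than twice the top valid tested concentration; inconclusive means flat curve with 30 to 70% signal loss, or poor fit; inactive means the rest, including signal rises and flat curves within 30%.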

Assay: loss of viability in HepG2 cells – cell-based, CellTiter-Glo, cherry-picked, cytotoxicity control for Shn3 inhibitor project, dose response (AID 624134)
Conditions: CellTiter-Glo ATP luminescence, 48 h; series mostly up to 35 µM
With CC1CN(C(=O)CCc2cc(C(C)(C)C)c(O)c(C(C)(C)C)c2)CC(C)O1 (stereo unspecified) the outcome was “inactive”.
In the case of CCOc1ccc(Cn2nnc(C(=O)Nc3cc(OC)cc(OC)c3)c2N)cc1, the outcome is reported as “inactive”.
For Cc1onc(-c2c(Cl)cccc2Cl)c1C(=O)N[C@@H]1C(=O)N2[C@@H]1SC(C)(C)[C@@H]2C(=O)O, the outcome was “inactive”.
With Cc1onc(-c2ccccc2Cl)c1C(=O)N(C)C1CCCCC1 the outcome was “inactive”.
For COCc1c(C(=O)Nc2cccc(S(=O)(=O)N3CCCCC3)c2)oc2ccccc12, the outcome was “inactive”.
For COc1ccc(NC(=O)CCOc2cc(C)ccc2C)cc1S(=O)(=O)N1CCCCC1, the outcome was “inactive”.
For O=C(CSc1nnc(-c2ccc(Cl)cc2Cl)n1C1CCCCC1)N1CCCC1, the outcome was “inactive”.
With COC(=O)c1cn(NC(=O)c2cc([N+](=O)[O-])ccc2F)c(=O)c2ccccc12 the outcome was “inactive”.
In the case of CCCCN1C2=NCCCN2c2cc(C)c(C)cc21, the outcome is reported as “inactive”.
In the case of CCN(CC)C(=O)[C@H]1C[C@H](CC(=O)NC/C=C(\C)CCC=C(C)C)C(=O)N2CCc3c([nH]c4cc(CCC(=O)N(C)C)ccc34)[C@]12C, the outcome is reported as “inactive”.
For COCCN1Cc2cccc(C(=O)Nc3ccc4c(c3)OCCO4)c2C1=O, the outcome was “inactive”.
For COc1ccc(N2C(=O)C(CC(=O)Nc3ccccc3)N(Cc3ccc(OC)c(OC)c3)C2=O)cc1 (stereo unspecified), the outcome was “inactive”.
With Cc1ccc(CNC(=O)c2cc(-c3ccccc3C)nn2CC2CC(c3cccnc3)=NO2)cc1 (stereo unspecified) the outcome was “inactive”.
With COc1cc(NC(=O)c2cc3c(Cl)nc4ccccc4c3s2)cc(OC)c1OC the outcome was “inactive”.
With COC(=O)c1ccccc1NC(=O)c1nc(S(=O)(=O)Cc2ccccc2)ncc1Cl the outcome was “inactive”.
With CCS(=O)(=O)c1ncc(Cl)c(C(=O)Nc2ccccc2OC)n1 the outcome was “inactive”.
For Cc1cccc(CS(=O)(=O)c2ncc(Cl)c(C(=O)Nc3nnc(C(C)C)s3)n2)c1, the outcome was “inactive”.
With S=c1[nH]nc(COc2cccc3ccccc23)n1Cc1ccccc1 the outcome was “inactive”.
In the case of COC(=O)c1ccc(COC(=O)c2[nH]c(C)c(C(C)=O)c2C)o1, the outcome is reported as “inactive”.
For CCc1nnc(NC(=O)c2nc(S(=O)(=O)Cc3cccc(C)c3)ncc2Cl)s1, the outcome was “inactive”.
For CCCc1nnc(NC(=O)c2nc(S(=O)(=O)Cc3ccc(C)cc3)ncc2Cl)s1, the outcome was “inactive”.
For CN(C)S(=O)(=O)c1cccc(N=c2scc(-c3ccc4c(c3)NC(=O)CO4)n2CC2CCCO2)c1 (stereo unspecified), the outcome was “inactive”.
In the case of CC(C)(C)C(=O)Nc1cc(S(=O)(=O)N2CCCCC2)ccc1N1CCCCC1, the outcome is reported as “inactive”.
With Cc1ccc(-c2nc3ncccc3o2)cc1NC(=O)c1sc2ccccc2c1Cl the outcome was “inactive”.
With Cc1ccc2cc(CN(CC3CCCO3)C(=O)NC3CCCCC3)c(=O)[nH]c2c1C (stereo unspecified) the outcome was “inactive”.
For Cc1ccc(C(=O)N2CCN(C)CC2)cc1S(=O)(=O)N1CCCCCC1, the outcome was “inactive”.
With O=C(OCCN1C(=O)c2cccc3c(N4CCOCC4)ccc(c23)C1=O)c1ccccc1Cl the outcome was “inactive”.
With COc1ccc(C(=O)OCC(=O)Nc2ccc3[nH]c(=O)[nH]c3c2)cc1 the outcome was “inactive”.
With Cc1cccc(C(C)(C)C)c1OCCN1CCCC1 the outcome was “inactive”.
For CCOC(=O)Cc1csc(SCC(=O)c2c(N)n(CC(C)C)c(=O)n(C)c2=O)n1, the outcome was “inactive”.
In the case of COc1ccc2c(c1)c(CC(=O)Nc1cc(C)ccc1C)c(C)n2C(=O)c1ccc(Cl)cc1, the outcome is reported as “inactive”.
In the case of S=C(Nc1ccccc1)Nc1ccc(OCc2ccc(Cl)cc2Cl)cc1, the outcome is reported as “inactive”.
For CCCCN1CC(COCc2ccccc2)Oc2cccc(Oc3cc(C)c(C)c(C)c3)c2S1(=O)=O (stereo unspecified), the outcome was “inactive”.
In the case of O=C(CSc1nc(C(F)(F)F)cc(=O)[nH]1)N1CCCC1, the outcome is reported as “inactive”.
With Clc1ccc(-c2cc(-c3nnc4n3CCCCC4)c3ccccc3n2)cc1 the outcome was “inactive”.
In the case of Cc1cc(CN2CCOCC2)c(O)c(C2(C)CCCCC2)c1, the outcome is reported as “inactive”.
In the case of Oc1c(CN2CCN(c3ccccc3)CC2)cc(Br)c2cccnc12, the outcome is reported as “inactive”.
With Cc1ccnc(N/C=C(/NC(=O)c2ccccc2)C(=O)N/N=C\c2ccc(F)cc2)n1 the outcome was “inactive”.
In the case of CCS(=O)(=O)c1ccc2oc(SCC(=O)N3CCCCC3)nc2c1, the outcome is reported as “inactive”.
In the case of Oc1ccc(-c2csc(Nc3cccc4ccccc34)n2)cc1O, the outcome is reported as “inactive”.
For O=C(Cn1cc(C(=O)c2ccco2)c2ccccc21)Nc1ccccc1F, the outcome was “inactive”.
With CCC(=O)c1cn(CC(=O)Nc2ccccc2Cl)c2ccccc12 the outcome was “inactive”.
With NS(=O)(=O)c1ccc(CNC(=S)NC(=O)c2ccco2)cc1 the outcome was “inactive”.
In the case of Cc1ccc(-c2nnc(N3CCC(C)CC3)c3ccccc23)cc1C, the outcome is reported as “inactive”.
In the case of C[C@@H]1CN([C@H](C)CO)C(=O)c2cc(Br)cnc2O[C@H]1CN(C)C(=O)Cc1ccncc1, the outcome is reported as “inactive”.
For Cc1cc(C(=O)COC(=O)c2ccccc2Br)c(C)n1CC1CCCO1 (stereo unspecified), the outcome was “inactive”.
In the case of CCOC(=O)C1CCN(C(=O)c2sc3nc(C)nc(N4CCC(C)CC4)c3c2C)CC1, the outcome is reported as “inactive”.
In the case of CN(C(=O)CSc1nc(-c2cccs2)nc2ccccc12)C1CCS(=O)(=O)C1 (stereo unspecified), the outcome is reported as “inactive”.
For CC(C)=CCC/C(C)=C/CNC(=O)C[C@H]1C[C@H](C(=O)N(C(C)C)C(C)C)[C@@]2(C)c3[nH]c4cc(CCC(=O)N(C)C)ccc4c3CCN2C1=O, the outcome was “inactive”.
In the case of CS(=O)(=O)c1ccc(Sc2nc3ccccc3s2)c([N+](=O)[O-])c1, the outcome is reported as “inactive”.
In the case of O=[N+]([O-])c1cc(S(=O)(=O)C(F)(F)F)ccc1Sc1nc2ccccc2s1, the outcome is reported as “inactive”.
With N#C/C(=C(\O)Cc1ccccc1)c1nc2ccccc2[nH]1 the outcome was “inactive”.
In the case of C=CCOC(=O)C1=C(C)N=C2SCCC(=O)N2C1c1cccs1 (stereo unspecified), the outcome is reported as “inactive”.
For CC(=O)O[C@H]1CC[C@@]2(C)C(=CC[C@H]3[C@@H]4CC[C@H](C(C)=O)[C@@]4(C)CC[C@@H]32)C1, the outcome was “inactive”.
With C=CCNc1nc(N2CCOCC2)c(C#N)c2c1CN(C)CC2 the outcome was “inactive”.
With CC(=O)N1CCOc2cc(S(=O)(=O)NCc3ccc(F)cc3)c(C)cc21 the outcome was “inactive”.
For C[C@@H]1CN([C@H](C)CO)C(=O)CCCn2nncc2CO[C@H]1CN(C)S(=O)(=O)c1ccc2c(c1)OCCCO2, the outcome was “inactive”.
With CCn1nnc2cc(C(=O)Nc3cc(Cl)ccc3C)ccc21 the outcome was “inactive”.
In the case of O=C(Sc1cccc2cccnc12)c1ccccc1Br, the outcome is reported as “inactive”.
With CN(c1ccccc1)S(=O)(=O)c1cccc(NC(=O)CSc2nncs2)c1 the outcome was “inactive”.
For CCOc1ccc2nc(SC3CC(=O)N(c4ccc(C)cc4)C3=O)sc2c1 (stereo unspecified), the outcome was “inactive”.
